This assay in a line: InCell qHTS Assay for Inhibitors of the mTORC1 Signaling Pathway in WT MEF Cells: Hit Validation. The text has this: The mammalian target of rapamycin (mTOR) is an intracellular serine/threonine kinase Aberrant regulation of mTOR signaling plays a causative role in a number of human diseases, including cancer, benign tumors such as lymphangioleiomyomatosis (LAM) and Tuberous Sclerosis Complex (TSC), and metabolic diseases such as diabetes and obesity. This project aims to identify inhibitors of ribosomal protein S6 (rpS6) phosphorylation. The phosphorylation of rpS6 is a key event downstream of mTOR activation. The assay uses a phospho-specific antibody of phospho-rpS6 to detect inhibitors of mTOR activation. […]
For quantitative high throughput analysis of mTORC1 signaling, we developed a cell-based assay for immuno-fluorescence based detection of rpS6 phosphorylation on the Acumen Explorer that will be used a platform for the primary small molecule screen. […] The fluorescence emission from the Alexa-488 conjugated rpS6 phospho-235/236 antibody staining is selected using a […] band pass filter. Fluorescence emission from the PI stain is selected using a 575-640 nm band pass filter. The normalized phospho-S6 staining is calculated as the ratio of the integrated Alexa 488 intensity divided by the integrated PI intensity for the single concentration rapamycin control (7.5 nM) and DMSO columns. […]
(In qHTS, concentration-response curves come from the screen itself.)

Records with an inconclusive call do not appear. Where a call stands in place of a potency, no number is given. The source made the active and inactive calls. Calls come from the whole dose curve; as a rule, active = well fitted inhibition curve with a large enough effect; inconclusive = small, poorly fitted or top-dose-only effect; inactive = flat fitted curve, though single readings scatter.

Two compounds from PubChem BioAssay AID651793 (National Center for Advancing Translational Sciences (NCATS), 2012) can be followed below.

For the compound `CCOc1ccc(NC(=O)c2cc3c(C)nn(-c4ccccc4)c3s2)cc1`, the Potency is 17.9 µM (active).
On to `Cn1cc(C2=C(c3cn(C4CCN(Cc5ccccn5)CC4)c4ccccc34)C(=O)NC2=O)c2ccccc21`, for which the Potency entry is “inactive”.
